KKLEB cytotox: cytotoxicity in KKLEB CF airway cells, primary screen, cytotoxicity control for CF NF-kB inhibitor project, cell-based, uHTS, fluorescence assay plates. KKLEB CF airway cells viability, ATPlite luminescence, overnight; hits give low values; cells stimulated with P. aeruginosa culture filtrate. activity change (cytotoxicity), % at 5 µM. AID 602141, 2011. 360,000 compounds, 0.36% hits;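 active = corrected activity change at or below -50% at 5 µM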
Peg3 promoter: Peg3 promoter-driven luciferase inhibitors, primary screen, cell-based, HeLa, luciferase luminescence. HeLa PEG-Prom luciferase reporter, overnight. inhibition, % at 20 µM. 360,000 compounds, 1.7% hits. AID 588405, 2011;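 active = inhibition of at least 50% at 20 µM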
TWEAK-Fn14 inh: inhibitors of TWEAK-Fn14 signaling, primary screen, luciferase reporter cells, uHTS; TWEAK-stimulated Fn14 reporter cells, luciferase luminescence, 8 h; inhibition, % at 10 µM; 360,000 compounds, 2% hits; AID 1159606, 2016; in the data active = inhibition above about 50%
TROY NFkB inh: inhibitors of TROY-driven NF-kB signaling, primary screen, Q293 LMP1-TROYcd cells, NF-kB luciferase, uHTS. Q293 LMP1-TROYcd NF-kB luciferase reporter, 4 h. inhibition, % at 10 µM. 360,000 compounds, 0.98% hits. AID 1347056, 2019;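 active = compounds whose plate-normalised and pattern-corrected inhibition of the luciferase reporter signal at the single screening dose is 50% or more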
CF NFkB inh: inhibitors of PAF-induced NF-kB signaling, primary screen, cell-based, GFP fluorescence, uHTS; AID 588850, 2011; inhibition, % at 5 µM; KKLEB NF-kB-GFP reporter, GFP fluorescence overnight; 360,000 compounds, 0.86% hits;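 active = at least 50% inhibition at 5 µM, scaled per plate between neutral and stimulator controls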;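 also: PAF is a Pseudomonas aeruginosa culture filtrate used as stimulus; plate controls were PAF-stimulated DMSO wells for no effect and unstimulated DMSO wells for full effect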
HIF-2a block: HIF-2a reporter inhibitors, primary screen, luminescence, 786-0 RCC cells | 786-0 RCC cells HIF-2a reporter, luciferase luminescence, overnight | inhibition, % at 18.8 µM | 360,000 compounds, 0.72% hits;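 active = inhibition of the luminescence signal of 40% or more relative to plate controls, in a single-dose primary screen at 18.75 µM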
Active calls of the source: *; . = no result given. Only some compounds are listed: those with a hit (about 4% of all), similar ones and a draw of the others.

SMILES | KKLEB cytotox | Peg3 promoter | TWEAK-Fn14 inh | TROY NFkB inh | CF NFkB inh | HIF-2a block
O=C(Nc1ccc(NC(=O)C2CCCCC2)cn1)c1ccco1 | 4 | -7 | 75* | 30 | 17 | 15
CCc1cc(C(=O)O)c(NC(=O)C(c2ccccc2)c2ccccc2)s1 | -66* | 15 | 4 | 19 | -2 | 15
COc1cccc(-c2nc(CS(=O)(=O)CC(=O)NC3CCCCCC3)c(C)o2)c1 | 3 | 18 | 22 | -3 | 3 | 8
CCNC(=O)C1CCCN(C(=O)c2ccccc2)CC1 (configuration not stated) | -28 | -2 | 13 | -2 | 3 | 8
Cc1ccc(C)c(-c2cc(C(=O)Nc3sc(C)c(C)c3C(N)=O)c3ccccc3n2)c1 | -11 | 45 | 66* | 72* | -15 | -2
N#CC(C#N)=NNc1ccc(S(=O)(=O)N2CCCCC2)cc1 | -17 | 10 | 48 | 59* | 71* | 10
Cc1ccc(CNC(=O)c2ccc3c(c2)NC(=O)C(N2CCOCC2)S3)cc1 (configuration not stated) | -14 | 13 | 15 | 2 | 19 | 10
CCOC(=O)c1ccc(NC(=O)NCCc2cnc[nH]2)cc1 | 10 | -43 | 60* | 0 | -23 | -91
COc1ccc(/C=C/C(=O)OCC(=O)N2CCCCCC2)c(OC)c1 | 19 | 9 | 2 | -4 | 8 | -6
CC1(C(=O)NCc2ccccc2)CCC(=O)N1CC(F)(F)F (configuration not stated) | -4 | -5 | 25 | 4 | -12 | 3
CCOc1cc(N2CCOCC2)c(OCC)cc1NC(=O)c1ccc(OCc2c(C)noc2C)c(OC)c1 | 15 | 50* | 15 | 10 | -18 | 7
O=C(NCc1cccnc1)c1c[nH]c2cc3c(cc2c1=O)OCCO3 | -18 | -219 | 70* | 49 | 28 | -76
COc1ccc(CCNC(=O)c2cc3c(=O)n4ccccc4nc3n(Cc3ccco3)c2=N)cc1OC | 6 | 73* | 96* | 62* | -5 | -41
Cc1ccc(C(=O)Oc2cc(N)n(S(=O)(=O)c3ccc(C)cc3)n2)cc1 | 8 | 8 | 68* | 43 | -11 | 19
O=C1c2ccccc2C(=O)N1CCN1CCCCC1 | -7 | 4 | 0 | 16 | 10 | 12
CNc1ccc(Br)cc(C(=O)/C=C/c2cccc(OC)c2OC)c1=O | -1 | 7 | 7 | 2 | 0 | 13
COC(=O)[C@@]1(Cc2ccccc2)[C@H]2C(=O)N(Cc3ccccc3)C(=O)[C@H]2[C@H]2CN=C(SC)N21 | 6 | -3 | -8 | -25 | -24 | 4
Cc1ccc(C)c(C(=O)CN2C(=O)c3ccccc3C2=O)c1 | -1 | 11 | -19 | -29 | 7 | -13
O=C(NC1CCCCC1)C(c1ccc(F)cc1)N(Cc1ccccc1)C(=O)CN1C(=O)c2ccccc2S1(=O)=O (configuration not stated) | -23 | 68* | -16 | -8 | 8 | 6
CC(=O)OC[C@]12CC[C@H]3[C@@](C)(CC[C@H]4C(C)(C)CCC[C@]34C)[C@@H]1CC(C1=CC(=O)OC1O)O2 (some centres not stated) | -81* | 105* | 108* | 88* | 92* | 89*
O=S(=O)(Nc1nc2ccccc2nc1Nc1cccc(S(=O)(=O)N2CCCCC2)c1)c1ccccc1 | -61* | 69* | 77* | 68* | 65* | 23
CCc1nc2c(OCc3ccc(C(F)(F)F)cc3)cccn2c1N(C)C(=O)c1ccco1 | 11 | 12 | -4 | -21 | -15 | -2
Cc1ccc(-c2nnc(SCC(=O)NCC3CCCO3)nc2-c2ccc(C)cc2)cc1 (configuration not stated) | 4 | 12 | 1 | 2 | 4 | 17
CCc1ccc(S(=O)(=O)Nc2ccc(O)c3c(=O)cc(-c4ccccc4Cl)oc23)cc1 | -6 | 13 | -20 | -15 | 20 | -6
O=C(NCC(c1ccco1)N1CCCC1)c1cccc(S(=O)(=O)N2CCOCC2)c1 (configuration not stated) | -5 | 12 | 3 | 7 | 9 | 15
SMILES | KKLEB cytotox | Peg3 promoter | TWEAK-Fn14 inh | TROY NFkB inh | CF NFkB inh | HIF-2a block
O=C1/C(=C/c2ccccc2F)SC(=S)N1CC(=O)N1CCCCC1c1cccnc1 (configuration not stated) | -28 | 76* | -1 | 17 | 74* | 20
CCc1nnc(NC(=O)c2ccc(OC)cc2OC)s1 | -1 | -99 | 74* | 22 | 0 | -38
CC1(C)C(=O)Nc2ccccc2N1C(=O)COC(=O)Cc1ccccc1F | -5 | 13 | -3 | -16 | -9 | 5
CCN(CC)C(=O)c1ccc2c3c(cccc13)C(=O)N(CCc1ccc(OC)c(OC)c1)C2=O | -6 | 60* | 39 | 35 | 4 | 3
Cc1ccc(CNC(=O)COC(=O)c2cccc(S(=O)(=O)N3CCCCC3)c2)cc1 | -8 | 17 | 14 | 1 | 3 | 3
COc1ccc(S(=O)(=O)Nc2cc(C(C)C)c(O)cc2C)cc1 | 1 | 4 | -2 | -2 | 4 | 4
COc1ccc(-c2nnc(SCC(=O)NCCc3ccccc3)o2)cc1 | -3 | 9 | 87* | . | -2 | -19
CC(=O)N/C(=N\c1nc(C)cc(C)n1)Nc1ccc2ccccc2c1 | -5 | -64 | 74* | 77* | -34 | -77
CCn1c(SCC(=O)N2CCOCC2)nnc1C(C)NC(=O)c1ccccc1 (configuration not stated) | 10 | 6 | 0 | 11 | -17 | 10
Cc1cc(C)cc(C(=O)OCC(=O)Nc2ncccn2)c1 | 6 | -11 | 6 | 8 | -23 | -6
c1ccc(OCCOCCOc2ccccc2)cc1 | 15 | -69 | -13 | -37 | -2 | -105
COc1cccc2sc3cc(C#CC4(O)CCCCC4)ccc3c(=O)c12 | -27 | 89* | 13 | -70 | 13 | -210
COC(=O)c1ccc(-n2c(C)ccc2-c2ccccc2)cc1 | 0 | 9 | 7 | -28 | 0 | 7
COc1ccc(-c2nc(N)ncc2-c2ccccc2OC)c(O)c1 | -5 | 5 | 11 | 17 | 8 | 24
CCOc1ccc(-c2cnc3ccccc3n2)cc1 | -15 | 28 | 94* | 63* | -5 | 71*
CC(C)=CCCC(C)N(C=O)C(C)CCC=C(C)C (configuration not stated) | 2 | -36 | 53* | 50* | -1 | -2
COc1ccc(NS(=O)(=O)c2cc(NC(=O)c3cncc(Br)c3)ccc2OC)cc1 | -11 | 24 | 52* | 32 | 31 | 15
COc1cc2c(cc1[N+](=O)[O-])-c1ccc([N+](=O)[O-])cc1C2=NNC(N)=S | 0 | -21 | -101 | -36 | -311 | -14
O=C(C1CCN(c2ncnc3c2nc2n3CCCCC2)CC1)N1CCN(c2ccccc2F)CC1 | -5 | 20 | -5 | 9 | -24 | 30
O=C(N/N=C/c1cccs1)c1n[nH]c2c1CCC2 | -2 | -19 | 57* | 19 | 15 | -10
Cn1nc(C(F)(F)F)c(-c2ccc(Br)cc2)c1NC(=O)Nc1ccc(F)cc1F | -13 | 51* | 15 | 30 | 31 | 7

Source: PubChem (Sanford-Burnham Center for Chemical Genomics)
